From PubChem BioAssay (NCI)
Where “and” joins values, the source holds several entries; their conditions need not be identical. Identical values can stand only once. About 83,000 compounds went through this panel and 20% of them were active in at least one assay; those are over-represented in the sample as a whole.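 The test compound was applied at a single concentration to cells in 96-well plates for 48 hours, and percent growth was recorded.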 Unmarked numbers belong to inactive results. Calls of active or inactive are those of the source. Rule for the calls: active = growth percent below 10; inactive = the rest.

Assays:
Test in all cases: NCI-60 one-dose screen, 48 h (100 = growth as untreated, 0 = no growth, -100 = all killed)
Settings in all cases: 10 µM unless noted
[1] = tested on: HCT-15 colon
[2] = tested on: HT29 colon
[3] = tested on: SNB-75 CNS
[4] = tested on: SNB-19 CNS
[5] = tested on: U251 CNS
[6] = tested on: PC-3 prostate
[7] = tested on: SK-MEL-5 melanoma
[8] = tested on: UACC-62 melanoma
[9] = tested on: LOX IMVI melanoma
[10] = tested on: SK-MEL-28 melanoma

| Structure (SMILES) | growth [1] | growth [2] | growth [3] | growth [4] | growth [5] | growth [6] | growth [7] | growth [8] | growth [9] | growth [10] |
| --- | --- | --- | --- | --- | --- | --- | --- | --- | --- | --- |
| O=C(NCCCN1CC1)Nc1cccc2ccccc12 | 106% and 100% | 83.9% | 105% and 102% | 88.5% and 95% | 87% and 86.6% | 87.8% and 89.7% | 107% and 93.3% | 98% and 105% | 95.6% and 78.4% | 107% and 115% |
| CC/C(Cc1ccccc1)=C(\c1ccc(OCCN2CCCC2)cc1)c1ccc(OC(=O)NCc2ccccc2)cc1 | -11.5% (active) | -42.1% (active) | 57.7% | 54.9% | 12.5% | 47.8% | 19.3% | -45.4% (active) | 49.3% | -60.3% (active) |
| N#CC(N)c1ccccc1 (centres undefined) | 104% | 111% | 97.4% | 105% | 105% | 104% | 101% | 99.5% | 101% | 113% |
| CC(Oc1ccc(-c2ccccc2)cc1)C(=O)O (centres undefined) | 108% | 103% | 91.6% | 97% | 97.4% | 101% | 97% | – | 104% | 110% |
| N#CC(NC(=O)CCl)=C(Cl)Cl | -21.1% (active) | -49.2% (active) | 66.6% | 60.3% | 9.19% (active) | 37.7% | 25.4% | -5.68% (active) | -56.4% (active) | -39.9% (active) |
| CC[C@H](C)[C@H](NC(=O)C12CC(NC)(C1)C2)C(=O)N(C)[C@H](C[C@@H](OC(C)=O)c1nc(C(=O)N[C@@H](Cc2ccccc2)C[C@H](C)C(=O)OC)cs1)C(C)C | 18.4% | -4.54% (active) | 23.5% | – | 12.7% | 23.6% | -31.7% (active) | 45% | 5.36% (active) | 53.4% |
| O=[N+]([O-])c1ccc(P(=O)(O)O)cc1 | 103% | 100% | 80.2% | – | 96.2% | 91.3% | 109% | 105% | 93.2% | 109% |
| CN(C)c1ccc([N+](=O)[O-])c([N+](=O)[O-])c1 | 110% and 100% | 109% and 102% | 93% and 86.4% | 106% and 102% | 101% and 96.9% | – | 101% and 97% | 97.6% and 90.3% | 93% | 104% |
| O=C(O)C(F)F | 106% | 100% | 113% | 111% | 108% | – | 99.7% | 102% | 99% | 116% |
| O=S(=O)(c1ccc(O)cc1)c1ccccc1O | 108% | 112% | 96.7% | 104% | 107% | – | 102% | 98.2% | – | 105% |
| C/C=C(/C)C(=O)O[C@H]1CC[C@@]2(C)[C@@H]3CC[C@H]4[C@]5(O)C[C@H](O)[C@@]6(O)[C@@H](CN7C[C@@H](C)CC[C@H]7[C@@]6(C)O)[C@]5(O)C[C@@]42O[C@@]13O | 98.4% | 92.4% | 79.9% | 112% | 103% | – | 102% | 127% | 104% | 124% |
| O=C1CN2CCC1CC2 | 97% | 99.5% | 102% | 104% | 101% | – | 103% | 104% | 104% | 119% |
| Cc1c2ccncc2c(C)c2c1[nH]c1ccccc12 | -40.3% (active) | 2% (active) | -89% (active) | -84.8% (active) | -82.2% (active) | – | -97.7% (active) | 56.5% | -77.6% (active) | -96.7% (active) |
| CN(C)c1ccc(N)cc1 | 106% and 83.6% | 102% and 37.4% | 83.4% and 62.8% | 99.5% and 47.8% | 98.2% and 17.5% | – | 96.4% and 44.5% | 89% and 43.3% | 94.2% and 27.2% | 115% and 73.2% |
